Records with an inconclusive call do not appear. Active and inactive are the calls of the source. No cut-off is given here; in the data, nearly all actives have AC50 up to about 26 µM.
test: viability loss in pontine glioma line – cell-based, SU-DIPG-XXV, MIPE5.0, CellTiter-Glo, qHTS, dose response (AID 1347065); conditions: CellTiter-Glo ATP luminescence;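 note: cells exposed to compound for 48 hours before ATP readout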

Row | SMILES | AC50 | outcome
1 | CCCCOC(=O)NS(=O)(=O)c1sc(CC(C)C)cc1-c1ccc(Cn2ccnc2)cc1 | 20.9 µM (active) | 
2 | CC(C)C(N)C(=O)OCC(CO)OCn1cnc2c(=O)[nH]c(N)nc21 (stereo not given) |  | inactive
3 | OC(c1ccc(-c2ccc(CN3CCN(Cc4ccncc4)CC3)cc2)c(F)c1)(C(F)(F)F)C(F)(F)F |  | inactive
4 | CN1C(=O)N[C@H](Cc2c[nH]c3c(Cl)cccc23)C1=O |  | inactive
5 | COc1ncc(Nc2ncc([C@H](C)N3CCN(S(C)(=O)=O)CC3)cc2-c2nc(C)nc(N)n2)cc1F | 0.105 µM (active) | 

test: JHH-DIPG-1 glioma cell viability, MIPE5.0 library, CellTiter-Glo luminescence, qHTS (AID 1347067); conditions: JHH-DIPG-1 glioma viability, CellTiter-Glo ATP luminescence;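 note: cells exposed to compound for 48 hours before readout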

Row | SMILES | AC50 | outcome
6 | Cc1ccc(-n2c(C)cc(-c3nnc4n3CCCCC4)c2C)cc1 | 18.6 µM (active) | 
7 | N#Cc1ccc(-c2c(-c3ncn[nH]3)sc(N3CCOCC3)c2C#N)c(F)c1 | 10.5 µM (active) | 
8 | O=C(NC[C@H](O)CN1CCc2ccccc2C1)c1ccnc(NC2CCC2)c1 | 23.5 µM (active) | 
9 | C=CC(=O)Nc1cccc(Sc2nc(Nc3ccc(N4CCN(C)CC4)cc3)ncc2Cl)c1 | 4.17 µM (active) | 
10 | CCS(=O)(=O)Nc1ccc(Oc2ccc(F)cc2F)c(-c2cn(C)c(=O)c3[nH]ccc23)c1 | 4.68 µM (active) | 
11 | CN(C)c1cc(NC(=O)CNC(C)(C)C)c(O)c2c1C[C@H]1C[C@H]3[C@H](N(C)C)C(=O)C(C(N)=O)=C(O)[C@]3(O)C(=O)C1=C2O |  | inactive
12 | Cc1cc(O)c(-c2ccc([C@@H](C)CN(C)C)cc2)c2c1[nH]c(=O)c1sccc12 | 0.417 µM (active) | 
13 | Nc1nccc2c1ncn2[C@@H]1C=C(CO)[C@@H](O)[C@H]1O |  | inactive
14 | CONC(=O)Nc1ccc(-c2sc3c(c2CN(C)C)c(=O)n(-c2ccc(OC)nn2)c(=O)n3Cc2c(F)cccc2F)cc1 |  | inactive
15 | Cc1c(C(=O)Nc2ccc(Oc3ccnc4[nH]cc(-c5ccccc5)c34)c(F)c2)c(=O)n(-c2ccc(F)cc2)n1C | 16.6 µM (active) | 
16 | NC(=S)N/N=C/c1ncccc1N | 14.8 µM (active) | 
17 | CCNCCc1ccc(CN(CC)c2cc(OC)ccc2[C@@H]2CCc3cc(O)ccc3C2)cc1 | 5.25 µM (active) | 
18 | CC1(C(=O)O)CCC2(C)CCC3(C)C(=CC(=O)C4C5(C)CCC(OC6OC(C(=O)O)C(O)C(O)C6OC6OC(C(=O)O)C(O)C(O)C6O)C(C)(C)C5CCC43C)C2C1 (stereo not given) |  | inactive
19 | COC1(c2sc3c(N4CCOCC4)nc(-c4cnc(N)nc4)nc3c2C)COC1 | 0.525 µM (active) | 
20 | C=Cc1cc(O)cc2nc(-c3ccc(O)c(F)c3)oc12 |  | inactive
21 | O=C1OC(COc2ccccc2[N+](=O)[O-])CC1Cc1ccccc1 (stereo not given) |  | inactive
22 | CN(C)N(C)C(=O)[C@@]1(Cc2ccccc2)CCCN(C(=O)[C@@H](Cc2c[nH]c3ccccc23)NC(=O)C(C)(C)N)C1 |  | inactive
23 | CC(C)n1c(=O)cc(N[C@@H](C)c2ccccc2)[nH]c1=O | 14.8 µM (active) | 
24 | C[C@@H](C(=O)Nc1ccc(Cl)cc1)C1CCC(c2ccnc3ccc(F)cc23)CC1 (stereo not given in full) |  | inactive
25 | NC(=O)c1cccc(-c2cc(Nc3ccc(OC(F)(F)F)cc3)ncn2)c1 | 20.9 µM (active) | 
26 | CC1(C)CCC2(CC1)N[C@@H](C(=O)N[C@@H]1CC[C@@H](C(N)=O)OC1)[C@H](c1ccnc(Cl)c1F)[C@]21C(=O)Nc2cc(Cl)ccc21 | 20.1 µM (active) | 
27 | CCS(=O)(=O)N1CCN(c2ccc(Nc3ncc(C(N)=O)c(NC4CC4)n3)cc2)CC1 | 14.8 µM (active) | 
28 | Cc1c(NC(=O)c2cc(C(N)=O)nc3cc(F)ccc23)c(C(F)(F)F)nn1Cc1ccc(C(C)(C)C)cc1 | 23.5 µM (active) | 
29 | Cc1ccc(S(=O)(=O)Nc2cc(C(F)(F)F)ccc2C(=O)Nc2nc(-c3ccccc3)cs2)cc1 | 3.32 µM (active) | 
30 | O=C(Cc1cccc(OC(F)(F)F)c1)Nc1ccc(CCCCc2nnc(NC(=O)Cc3ccccn3)s2)nn1 | 20.9 µM (active) | 
31 | c1ccc(CNCc2ccc(CN3CCCNCCNCCCNCC3)cc2)nc1 |  | inactive
32 | CCN1C(=O)CNc2ncc(-c3ccc(-c4ncn[nH]4)nc3C)nc21 | 5.9 µM (active) | 
33 | Cc1ccc(NC(=O)[C@H]2CCCN(C(=O)c3c(C)cccc3F)[C@H]2c2ccc(NC3CCCC3)cc2)cc1C(F)(F)F |  | inactive
34 | NC(=O)c1cnc(N[C@@H]2CCCC[C@@H]2N)nc1Nc1cccc(-n2nccn2)c1 | 23.5 µM (active) | 
35 | CN[C@@H](C)C(=O)N[C@H](C(=O)N1CCC[C@H]1C(=O)Nc1snnc1-c1ccccc1)C1CCCCC1 |  | inactive

Reference: PubChem BioAssay
